FMDV inh = antivirals against foot and mouth disease virus; actives 1.2% (n = 410,000); AID 1159524; Potency, µM (doses to about 57.9 µM), for the others: top-dose activity change, negative = inhibition, most hits filed as inhibitors; FMDV antiviral cell-based qHTS; calls by dose curve; tested in HEK293T cells; also: read-out not given here; potency is read from the fitted curve at half-maximal effect; nearly all actives have a fitted effect of over 45% in size
Lassa entry inh = inhibitors of Lassa virus binding or cell entry; AID 540256; actives 1.2% (n = 300,000); Potency, µM (doses to about 37.9 µM), for the others: at the top dose activity change, negative = inhibition, usual class: inhibitors; Lassa virus pseudotype entry inhibition, cell reporter; calls by dose curve; tested in HEK293 cells; also: potency is read from the fitted curve at half-maximal effect; nearly all actives have a fitted effect of over 50% in size
MARV entry inh = inhibitors of Marburg virus binding or cell entry. Potency, µM (doses to about 37.8 µM), for inactives: top-dose activity change, negative = inhibition, hits mostly inhibitors. actives 1.8% (n = 300,000). Marburg virus pseudotyped entry inhibition, cell reporter; calls by dose curve; tested in HEK293 cells; also: potency is read from the fitted curve at half-maximal effect
VACV mCherry inh = vaccinia inhibition (mCherry reporter). Vaccinia virus mCherry reporter infection, fluorescence. Potency, µM (titrated, usually from 36.5 µM), for the others: at the top dose activity change, negative = inhibition, actives largely listed as inhibitors. actives 0.63% (n = 310,000); calls by dose curve; tested in A549 cells; also: potency is read from the fitted curve at half-maximal effect; nearly all actives have a fitted effect of over 35% in size
VACV Venus inh = vaccinia inhibition (Venus reporter); actives 0.46% (n = 330,000); Vaccinia virus Venus reporter expression, fluorescence; Potency, µM (series often up to 36.5 µM), for the others: at the top dose activity change, negative = inhibition, usual class: inhibitors; AID 720580; calls by dose curve; tested in A549 cells; also: potency is read from the fitted curve at half-maximal effect; nearly all actives have a fitted effect of over 30% in size
HCMV antiviral = inhibitors of human cytomegalovirus; HFF cells, HCMV-luciferase reporter, 72 h; hits give low values; activity change, negative = inhibition, % at 57.5 µM; actives 4.5% (n = 410,000); in the data active = activity change below about -60%; inconclusive = no clear call, values can overlap the other calls; inactive = above about -39%
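Screen run at 2 compound doses on HFFs infected with reporter HCMV, MOI 1 PFU/cell. Luciferase activity from cell lysates at 72 h post infection gave inhibition relative to buffer-only and Salinomycin wells.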
Numbers without * were called inactive; i = inactive; ? = inconclusive; . = no result shown; [ ] = another dose, or the depositor's remark. Compounds with a hit are over-represented: about 6.5% of the library has one in this group of screens. % is scaled to controls: 0 for no effect and ±100 for the full control effect.

SMILES	FMDV inh	Lassa entry inh	MARV entry inh	VACV mCherry inh	VACV Venus inh	HCMV antiviral
Cc1cc(N2CCN(C)CC2)nc2ccc(NC(=O)c3ccc(Br)o3)cc12	28%	11%	-32%	.	.	29
O=C(Nc1ccccc1)C1CC(=O)N(C2CCCCC2)C1 (stereo unspecified)	-17%	-5%	14%	.	-8%	17
Cc1ccc(NC(=O)CCC(=O)N/N=C/c2ccccc2O)cc1	15%	.	.	.	.	3
O=C(Nc1cccc2c1CCCC2)N1CCOc2ccc(Cl)cc21	-16%	10%[46.1 µM]	.	-8%	-17%	18
CCC(=O)N1c2ccc(S(=O)(=O)CCC(=O)NC3CCCC3)cc2CC1C (stereo unspecified)	-1%	-10%	-10%[46.1 µM]	-10%	-2%	8
Cc1ccccc1-c1ncc(CN2CCC(CO)(CCCc3ccccc3)CC2)cn1	-30%	.	.	.	.	-64*
COc1ccc(N2C3=C(CC4=C2CC(C)(C)CC4=O)C(=O)CC(C)(C)C3)cc1	.	-31%	?	?	-26%	-99*
O=C(Nc1ccccc1N1CCN(C(=O)c2ccc(Cl)cc2)CC1)c1cccc([N+](=O)[O-])c1	-13%	2%[46.1 µM]	?	-21%	-2%	-88*
COc1cc(/C=C/c2cc[n+](C)c3ccccc23)cc(OC)c1OC	.	.	.	35%	14%	.
CCN(CC)S(=O)(=O)c1ccc(NC(=O)c2ccc(OCC3CCCO3)cc2)cc1 (stereo unspecified)	28µM*	.	.	.	.	-90*
Nc1ccc(S(=O)(=O)Nc2nccc(/C=C/c3cccc(Br)c3)n2)cc1	-20%	?	?	-30%	-13%	-73*
Cc1ccc2nc(N(Cc3cccnc3)C(=O)c3ccco3)sc2c1	41%	15%[46.1 µM]	.	-6%	-20%	-6
COc1cc(/C=N/NC(N)=O)c(Br)cc1OCC(=O)Nc1ccccc1C	-7%	?	11µM*	-12%	-4%	-26
CCCOC(=O)c1ccc(-[n+]2c(-c3ccccc3)cc(-c3ccccc3)cc2-c2ccccc2)cc1	14µM*	.	.	-6%	?	-98*
CC1CC[C@@]2(C(=O)O)CC[C@]3(C)C(=CCC4[C@@]5(C)CCC(O)C(C)(C)C5CC[C@@]43C)C2C1C (stereo partly specified)	-2%	.	.	42%	46%	.
COC(=O)c1ccc(COc2ccccc2/C=N/NS(=O)(=O)c2ccccc2)cc1	4%	-29%	13µM*	.	.	-86*
CC(C)c1ccc(-c2nc3ccccc3s2)cc1	0%	?	?	i	-10%	-95*
COc1ccc(-n2ncc3c(N4CCC(C)CC4)ncnc32)cc1	-38%	.	.	-3%	-18%	110
N=c1cc(C2(O)CCCCC2)n2c(nc3ccccc32)s1	-23%	10µM*	5.8µM*	.	.	19
COc1ccc(C(=O)N/N=C\C(C)=C\c2ccccc2)cc1OC	-13%	?	-6%	?	-28%	7
O=c1cnn([C@@H]2O[C@H](CO)[C@@H](O)[C@H]2O)c(=O)[nH]1	-6%	0.092µM*	?	?	0%	.
Cc1ccc(Cn2c(CNS(=O)(=O)c3c(C)cc(C)cc3C)nc3cccnc32)cc1	55%	5%[46.1 µM]	.	-23%	-16%	74
CCCCn1c(=O)c2[nH]c(C34CC5CC(CC3C5)C4)nc2n(CCCO)c1=O	-9%	.	.	.	.	.
Cc1cccc(N(C)C(=O)Cc2c(C(=O)O)[nH]c3ccccc23)c1	-6%	-16%[46.1 µM]	-1%[46.1 µM]	-7%	-2%	16
CCCC(=O)Nc1nnc(-c2ccc(Cl)s2)o1	45%	.	.	-1%	-8%	7
SMILES	FMDV inh	Lassa entry inh	MARV entry inh	VACV mCherry inh	VACV Venus inh	HCMV antiviral
CC(C)C(c1nnnn1Cc1ccccc1)N1C(=O)C(=O)c2ccccc21 (stereo unspecified)	.	.	.	.	.	-30
COc1ccc2cc(/C=C3\SC(=S)NC3=O)c(N3CCOCC3)nc2c1	28µM*	?	11µM*	-3%	-11%	-88*
O=[N+]([O-])c1cc(C(F)(F)F)ccc1N1CCCC(O)C1 (stereo unspecified)	-5%	2%	?	-18%	-4%	2
O=C(N/N=C/c1ccccc1F)c1csc2c1CCCC2	1%	11µM*	10%	i	-20%	41
CCCCCn1c(NC(=O)c2ccco2)c(C(=O)OCC)c2nc3ccccc3nc21	?	?	4.5µM*	-27%	-29%	.
CC(=O)c1c(C)oc2ccc(N(C(=O)Oc3ccccc3)S(=O)(=O)c3ccccc3)cc12	0%	?	.	-2%	-17%	35
COc1cc(/C=C2\C(=O)NC(=O)N(c3ccccc3)C2=O)cc(OC)c1O	2%	8%	-1%	.	.	-27
O=C([C@@H]1C[C@@H](Sc2nc3ccccc3[nH]2)CN1Cc1c(F)cccc1F)N1CCOCC1	-14%	.	.	-4%	-13%	.
Cc1c(Br)c([N+](=O)[O-])nn1CC(=O)Nc1c(C)n(C)n(-c2ccccc2)c1=O	-5%	.	.	.	.	-102*
CCC1=Nc2cc(C(=O)NCCc3ccccc3)ccc2Sc2ccc(Cl)cc21	-2%	?	-14%[46.1 µM]	-25%	-28%	4
COc1cc2c(cc1OC)C(COc1ccc3c(C)cc(=O)oc3c1)N(C(=O)c1ccccc1C)CC2 (stereo unspecified)	-28%	-16%[46.1 µM]	?	-1%	-7%	10
c1ccc(-c2csc(=Nc3cccnc3)n2CC2CCCO2)cc1 (stereo unspecified)	-21%	1%	?	-12%	-9%	-36
COc1cc2c(c(OC)c1OC)-c1c(cc(OC)c(OC)c1OC)C[C@H](C)[C@H](C)C2	-17%	.	.	?	-17%	-63*
C=C(C)C1CC=C(C)/C(=N\NC(=S)Nc2ccc(C)cc2)C1 (stereo unspecified)	27%	13µM*	?	-11%	-28%	-28
O=C(Cn1ncc2c3ccccc3n(Cc3ccccc3F)c2c1=O)NCCc1ccc(Cl)cc1	15%	18%[46.1 µM]	-2%[46.1 µM]	-12%	-23%	23
CCC1(C2CCN(Cc3ccc(OC)cc3)CC2)NC(=O)N(CC2COc3ccccc3O2)C1=O (stereo unspecified)	-22%	.	.	-9%	-5%	.
Cc1ccc(-c2nnc(Nc3ccc(O)cc3)c3ccccc23)cc1S(=O)(=O)N1CCN(C)CC1	-12%	2%[46.1 µM]	-12%[46.1 µM]	?	-29%	-66*
CCOc1ccc(/C=C/c2ccc3ccccc3[n+]2C)cc1OCC	.	.	.	-30%	-17%	.
CC1(C)CC(=O)C=C(c2ccc(-c3ccccc3)cc2)C1	44%	.	.	-13%	-13%	46
CCN(CC(=O)NCc1cccs1)C(=O)CCCOc1ccc(C(C)(C)C)cc1	-19%	?	?	-7%	-18%	-105*
CCN1/C(=C/C=C/c2oc3ccc(-c4ccccc4)cc3[n+]2CC)Oc2ccc(-c3ccccc3)cc21	8.9µM*	4.5µM*	2.5µM*	169%	.	-97*
COc1ccc(C(=O)NC(=S)NNC(=O)c2cnccn2)cc1	8%	-40%	?	-15%	-14%	-85*
O=C(NCCC1=CCCCC1)C1CCC(CNc2nc(=S)[nH]c3ccccc23)CC1 (stereo unspecified)	-17%	.	-6%[46.1 µM]	?	-6%	-62*
O=C(C[n+]1ccccc1Cl)c1ccc(Br)cc1	.	.	.	-13%	-14%	.

Source: PubChem BioAssay
